# A549 viability = A549 cytotoxicity, counter-screen for Nrf2 inhibitors. A549 ARE-Fluc cells, CellTiter-Fluor viability, 18-24 h. Potency, µM (highest dose often 46 µM), inactives show top-dose activity change, negative = cytotoxicity, hits mostly inhibitors. 390,000 compounds, 0.16% hits; note: % is set by controls: 0 for no effect and ±100 for the full control effect
#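 A549 ARE_Fluc cells in 5% FBS OPTI-MEM were exposed to compounds in concentration-response for 18-24 h at 37 deg C. Viability was read by CellTiter-Fluor fluorescence (Ex 405/Em 525) after 30 min, before the luciferase read.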
# Nrf2 activator = activators of Nrf2 (ARE) signaling | AREc32 ARE-luciferase reporter (MCF7-derived line), luminescence, 24 h | Potency, µM (series often up to 46.1 µM), without a hit: at the highest dose activation, actives largely listed as activators | 410,000 compounds, 0.31% hits; note: % of control where 0% means no effect; nearly all actives have a fitted effect of over 65% in size
#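 Quantitative high-throughput format: AREc32 reporter cells, 1000 per well, received compound by pin transfer and were incubated 24 hr at 37 deg C, 5% CO2, before Steady-Glo luminescence detection.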
# mIDH1 inhibitor = blocks human mutant IDH1 R132H enzyme; O75874; IDH1-R132H enzyme, NADPH consumption, diaphorase/resazurin fluorescence; Potency, µM (top dose mostly 76.6 µM), for the others: top-dose activity change, negative = inhibition, actives largely listed as inhibitors; 390,000 compounds, 0.093% hits; note: % is set by controls: 0 for no effect and ±100 for the full control effect; nearly all actives have a fitted effect of over 65% in size
# Target sequence (O75874 whole entry R132H, stated change not applied): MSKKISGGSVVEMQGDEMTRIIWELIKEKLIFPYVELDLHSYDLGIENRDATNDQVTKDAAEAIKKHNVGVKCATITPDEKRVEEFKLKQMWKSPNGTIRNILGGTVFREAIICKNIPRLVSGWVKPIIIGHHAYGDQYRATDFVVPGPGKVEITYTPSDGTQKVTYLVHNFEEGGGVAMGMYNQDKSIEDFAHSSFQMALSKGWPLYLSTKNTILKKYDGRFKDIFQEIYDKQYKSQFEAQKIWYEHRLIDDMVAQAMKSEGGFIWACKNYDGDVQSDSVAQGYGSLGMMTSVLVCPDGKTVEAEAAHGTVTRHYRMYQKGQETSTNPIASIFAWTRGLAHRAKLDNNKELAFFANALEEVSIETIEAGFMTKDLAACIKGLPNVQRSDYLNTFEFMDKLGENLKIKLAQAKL
#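 IDH1-R132H (0.5 ug/mL) preincubated 30 min with compound, then NADPH (0.016 mM) and alpha-KG (2 mM) added; 80 min at RT, pH 7.5. Remaining NADPH coupled via diaphorase/resazurin to fluorescence (540/590 nm); concentration-response curves normalized to no-enzyme control.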
# Nrf2 block = Nrf2 pathway inhibition; A549 ARE-Fluc reporter, luciferase luminescence, 18-24 h; Potency, µM (top dose mostly 46 µM), for the others: at the highest dose activity change, negative = inhibition, actives largely listed as inhibitors; 360,000 compounds, 2.1% hits; note: % is set by controls: 0 for no effect and ±100 for the full control effect; nearly all actives have a fitted effect of over 60% in size
#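 A549 ARE_Fluc cells (5000/well, 5% FBS OPTI-MEM) pre-incubated 2 h, then treated with compounds 18-24 h at 37C/5% CO2 in concentration-response. CellTiter-Fluor viability read first; BugLite luciferase luminescence after 15 min at room temperature gives Nrf2 activity.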
# ELG1 DNA repair = ELG1-dependent DNA repair inhibition | AID 504467 | Potency, µM (series often up to 46.1 µM), for inactives: at the highest dose activity change, negative = inhibition, actives largely listed as inhibitors | HEK293T ELG1-luciferase reporter, luminescence, 16 h; DNA damage induced by 5-fluorouridine | 330,000 compounds, 2.3% hits; note: % is set by controls: 0 for no effect and ±100 for the full control effect; nearly all actives have a fitted effect of over 55% in size
#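 5-Fluorouridine DNA damage + compound/DMSO, 2,000 cells/well, 16 h, 37 °C/5% CO2. ONE-Glo, 30 min RT, luminescence. Readout = decrease in reporter signal.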
# * hit, by the source's call; ? = inconclusive; . = no result given; [ ] = another dose, or the depositor's remark. Sampled rows, rich in hits. Any-hit rate of the full collection: about 3.8%. Calls come from the whole dose curve; as a rule, active = well fitted curve in the direction sought with a large enough effect; inconclusive = small, poorly fitted or top-dose-only effect, or another doubt; inactive = no such curve, though single readings can be large; an effect the other way counts as inactive or inconclusive. Potency is the fitted concentration of half-maximal effect.
SMILES,A549 viability,Nrf2 activator,mIDH1 inhibitor,Nrf2 block,ELG1 DNA repair
CC(Oc1ccc(Cl)cc1Cl)C(=O)Nc1ccncc1 (stereo not drawn),-20%,-1%,7%,?,5.8µM*
C[C@H]1CN([C@@H](C)CO)C(=O)CCCn2cc(nn2)CO[C@@H]1CN(C)C(=O)Nc1ccc2c(c1)OCCO2,.,1%,-9%,.,.
CCCCn1c(=O)[nH]c(=O)c2c1nc(Cn1ncc(Cl)c(Cl)c1=O)n2CCC,-4%,-2%,3%,7%,23µM*
Cc1ccc(-n2nc3c(=O)n(C(C)C(=O)NCc4ccccc4C)nc(C)c3c2C)cc1 (stereo not drawn),-9%,-1%,12%,5.2µM*,.
CCOc1ccc(NC(=O)CN(C)C(=O)c2cn(-c3ccc(F)cc3)nc2-c2cccc(OC)c2)cc1OCC,?,-1%,0%,?,9.2µM*
COc1ccc(CN2CC(=O)N(c3ccc(C)cc3C)C2=S)cc1OC,-14%,0%,3%,13µM*,?
Cc1ccc(-c2ccc(C3C4C=CCC(C)C4C(=O)N3Cc3ccccc3)c(F)c2)cc1 (stereo not drawn),11%,.,.,-4%,.
Cc1cccc(N2CCN(C(=O)CCc3c(C)nc4c(c3C)c(=O)n(C)c(=O)n4C)CC2)c1C,-6%,-1%,8%,0%,.
O=C(NCc1ccccc1)c1cnc(N2CCCCC2)c2ccccc12,10%,4%,5%,.,.
CCc1ccc2oc(-c3cc(N)ccc3O)nc2c1,0%,4.5µM*,5%,?,?
COC(=O)C1Cc2c([nH]c3ccccc23)C2CCC(=O)N12 (stereo not drawn),.,2%,0%,.,.
O=C(CSc1nc(=O)n(Cc2ccccn2)c2c1CCC2)Nc1ccccc1,1%,3%,-17%,26µM*,.
CC(C)c1ccc(CCNC(=O)c2ccc([N+](=O)[O-])cc2)cc1,3%,-1%,2%,-3%,9.2µM*
COc1ccc(S(=O)(=O)N2CCN(c3ccc(F)cc3)CC2)cc1OC,19%,-1%,3%,6%,0%
CCOC(=O)CNC(=O)N1CCN(S(=O)(=O)c2ccc3c(ccn3C)c2)CC1,-22%,-1%,?,.,.
Cc1cccc(S(=O)(=O)c2c(N)n(Cc3ccco3)c3nc4ccccc4nc23)c1,-19%,0%,-5%,?,?
CSc1nc(N)nc(SCCS(=O)(=O)c2ccc(Cl)cc2)c1C#N,-1%[1.84 µM],13µM*,-6%,?,-3%
CCc1nnc(N2CCN(c3ncnc4c3oc3ccccc34)CC2)s1,-6%,3%,3%,10µM*,?
COC(=O)C1=C(C)NC2=C(C(=O)CC(C)(C)C2)C1c1cn(Cc2ccc(Br)cc2)nc1-c1ccccc1 (stereo not drawn),-22%,-1%,-1%,13µM*,?
O=S(=O)(c1ccccc1Cl)N1CCCC1c1nc(-c2ccccc2Cl)no1 (stereo not drawn),-16%,0%,6%,16µM*,-17%
COc1ccc(CN(C(=O)c2oc3cc(C)ccc3c2C)C2CCS(=O)(=O)C2)cc1OC (stereo not drawn),1%,2%,6%,-5%,13µM*
COc1cccc(CN(C)C(=O)c2ccc(OCC(=O)Nc3cccc(C(F)(F)F)c3)c(OC)c2)c1,?,-1%,4%,4.6µM*,15µM*
CCc1nnc2sc(-c3ccc(NC(=O)c4ccc5c(c4)OCCO5)cc3)nn12,-17%,1%,2%,2.6µM*,5.8µM*
CC(=O)Oc1c(Br)cc(N(C(C)=O)S(=O)(=O)c2ccccc2)c2ccccc12,4%,-3%,5%,13%,23µM*
Cc1nc(S(=O)(=O)NC2CCCCC2)c(C#N)c(C)c1Cl,-9%,13µM*,8%,-9%,11%
SMILES,A549 viability,Nrf2 activator,mIDH1 inhibitor,Nrf2 block,ELG1 DNA repair
CCC(C)c1ccc(S(=O)(=O)N2CCN(C(=O)c3ccc(Cl)c(S(=O)(=O)N4CCOCC4)c3)CC2)cc1 (stereo not drawn),-10%,1%,-3%,10µM*,.
COc1cccc(OC)c1C(=O)Nc1ccc(C)cc1C(=O)c1ccccc1,3%,0%,4%,12%,16µM*
CCCCC(=O)NC(c1ccc(Cl)cc1)c1ccc2cccnc2c1O (stereo not drawn),-5%,0%,6%,7%,.
CCOC(=O)c1c(NC(=O)COC(=O)Cc2ccccc2[N+](=O)[O-])sc(C(=O)N(C)C)c1C,5%,-1%,0%,7%,-24%
OC(c1ccccc1)(c1ccccc1)c1cnc2ccccn12,-3%,.,.,-14%,.
Cc1cccc(N2CCN(C(=O)C3CCN(S(=O)(=O)c4c(C)noc4C)CC3)CC2C)c1 (stereo not drawn),2%,0%,7%,?,21µM*
CN(C)CCNCCCNc1c2ccccc2nc2cccc([N+](=O)[O-])c12,-28%,3%,5%,?,.
COc1ccc(Cl)cc1NC(=S)NC(=O)c1ccco1,2%,10µM*,-1%,17%,?
CC(C)COc1ccc(C(=O)Nc2ccc([N+](=O)[O-])cc2)cc1,-6%,0%,5%,-26%,1.5µM*
Cc1cc(O)c(CN2CCN(S(=O)(=O)c3cccs3)CC2)cc1C(C)C,0%,0%,1%,?,11µM*
COc1ccc(-c2cc(C(F)(F)F)n3nc(C(=O)N(C)Cc4ccccc4)cc3n2)cc1OC,5%,-2%,5%,?,21µM*
N#C/C(=N\Nc1ccccc1)C(N)=S,-27%,3%,-2%,-13%,?
O=C(c1ccc(Cl)c(S(=O)(=O)N2CCCCCC2)c1)N1CCN(c2ccccc2O)CC1,-15%,0%,-2%,18µM*,16µM*
Cc1ccc2c(c1)C(=O)OC(C(=O)Nc1ccccc1C(=O)O)C2 (stereo not drawn),3%,0%,50%,.,.
COc1ccc(C(=O)NCC(=O)OCCOc2ccc(Cl)cc2)cc1OC,-3%,0%,2%,-14%,-10%
O=C(NC1CCCCCC1)C1CCN(C(=O)N2CCOc3ccccc32)CC1,5%,4%,-16%,12%,.
COc1ccc(CNCc2cc3c(C(C)(C)C)nn(-c4ccccc4)c3[nH]c2=O)cc1,-25%,7%,9%,18µM*,-14%
CCCCCNC(=O)c1cccc(S(=O)(=O)N2CC3(C)CC2CC(C)(C)C3)c1 (stereo not drawn),-17%,0%,4%,26µM*,?
Cc1occc1C(=O)Nc1nnc(-c2cccs2)s1,-3%,11µM*,-8%,?,?
CCOc1ccc(-c2cc3c(=O)n(CC(=O)Nc4c(C)cccc4C)ccn3n2)cc1,3%,0%,.,.,.
O=C(c1ccccc1F)N1N=C(C(F)(F)F)CC1(O)c1ccccc1 (stereo not drawn),.,6%,-6%,.,.
CC(C)N(Cc1nnc(-c2ccc(Cl)cc2)o1)C(=O)c1cc2ccccc2o1,-10%,15%,-7%,-6%,-29%
O=C(CCCCn1c(=O)c2ccccc2n(CC(=O)Nc2ccccc2)c1=O)NCc1ccccc1Cl,-1%,-1%,-6%,-7%,.

# Compound activity from PubChem.
